VACV mCherry inh = inhibitors of vaccinia virus infection (mCherry reporter signal) | Vaccinia virus mCherry reporter infection, fluorescence | Potency, µM (top dose mostly 36.5 µM), without a hit: at the top dose activity change, negative = inhibition, usual class: inhibitors | 310,000 tested, 0.63% active | AID 720579; calls by dose curve; tested in A549 cells; note: potency is the fitted concentration of half-maximal effect; % is set by controls: 0 for no effect and ±100 for the full control effect; nearly all actives have a fitted effect of over 35% in size
MARV entry inh = Marburg virus entry inhibition. Marburg virus pseudotyped entry inhibition, cell reporter. Potency, µM (series often up to 37.8 µM), without a hit: top-dose activity change, negative = inhibition, most hits filed as inhibitors. 300,000 tested, 1.8% active; calls by dose curve; tested in HEK293 cells; note: potency is the fitted concentration of half-maximal effect; % is set by controls: 0 for no effect and ±100 for the full control effect
Vaccinia Venus = vaccinia inhibition (Venus reporter) | Vaccinia virus Venus reporter expression, fluorescence | AID 720580 | Potency, µM (highest dose often 36.5 µM), without a hit: at the highest dose activity change, negative = inhibition, most hits filed as inhibitors | 330,000 tested, 0.46% active; calls by dose curve; tested in A549 cells; note: potency is the fitted concentration of half-maximal effect; % is set by controls: 0 for no effect and ±100 for the full control effect; nearly all actives have a fitted effect of over 30% in size
Cycloheximide cs = counter-screen hit for Shiga toxin inhibitors, cycloheximide | cell reporter, cycloheximide protein synthesis inhibition counterscreen | max response, % | 300,000 tested, 12% active | AID 2314; in the data active = max response mostly above about 13%, no sharp cut-off; inactive = mostly below about 14%; note: read at 38.3 µM for the half of the compounds with a filed dose; 0% is about no effect
LASV entry inh = Lassa virus entry inhibition; 300,000 tested, 1.2% active; Potency, µM (titrated, usually from 37.9 µM), inactives show at the top dose activity change, negative = inhibition, usual class: inhibitors; Lassa virus pseudotype entry inhibition, cell reporter; AID 540256; calls by dose curve; tested in HEK293 cells; note: potency is the fitted concentration of half-maximal effect; % is set by controls: 0 for no effect and ±100 for the full control effect; nearly all actives have a fitted effect of over 50% in size
Shiga toxin inh = Shiga toxin inhibition; Vero cells, Shiga toxin protein synthesis inhibition reporter; inhibition, % at 38.7 µM; 290,000 tested, 9.2% active; AID 2315; in the data active = inhibition mostly above about 28%, no sharp cut-off; inactive = mostly below about 43%; note: 0% is about no effect
* marks the source's active call; other numbers are inactive results; i = inactive; ? = inconclusive; . = not tested or not shown; [ ] = another dose, or the depositor's remark. Shown is part of a subset that was picked to be rich in hits.

SMILES	VACV mCherry inh	MARV entry inh	Vaccinia Venus	Cycloheximide cs	LASV entry inh	Shiga toxin inh
CCOc1ccccc1CN1CCN(Cc2ccc3cccc(OC)c3n2)CC1CCO (stereo unspecified)	.	.	.	-1	.	-12
COc1ccc(N=CC2=C(O)CCCC2=O)cc1	-16%	1%	-17%	37*	-17%	76*
COc1ccc(C(=O)Nc2ccccc2C(=O)Nc2ccncc2)cc1	-25%	?	-21%	25*	-20%	58
C/C(N)=C(/C#N)C(=O)COC(=O)c1cc(-c2cccc3ccccc23)nc2ccccc12	1%	-22%	-1%	8	-24%	-11
CCOc1ccccc1N1CCN(CC(=O)Nc2nc(C)c(C(=O)N(C)C)s2)CC1	-7%	-5%	-6%	-3	17%	-7
CCOC(=O)c1sc(N)nc1-c1ccccc1	2%	.	-7%	-3	.	-3
CCOC(=O)c1c(C)[nH]c(C(=O)NCc2ccco2)c1C	.	.	.	43*	.	53*
COc1ccc(NC(=S)NC(C)Cc2cccs2)cc1 (stereo unspecified)	.	.	.	29*	.	68*
CCc1cccc(C)c1NC(=O)CCNC(=O)c1cccc(C)c1	-4%	-9%[46.1 µM]	-15%	1	1%	-17
O=c1cc(-c2c(F)c(F)c(F)c(F)c2F)oc2ccccc12	-25%	18µM*	-22%	-2	?	-28
Cc1cc2cc3c(cc2nc1SCC(=O)OC(C)C)OCCO3	.	?	.	8	-20%	-8
O=C(/C=C/NNC(=O)c1ccccc1O)c1ccccc1	?	4%[46.1 µM]	11%	32*	?	.
CC1(C)CN=c2s/c(=C\c3ccc(Cl)cc3)c(=O)n2C1	10µM*	?	?	5	-23%	16
Cc1ccc(C)n1-c1ccc2c(c1)COC2=O	.	-4%	.	-1	.	31
COc1ccc(C(=O)Nc2cc3c(cc2C(=O)c2ccccc2Cl)OCCO3)cc1	-5%	-1%[46.1 µM]	2%	.	13%[46.1 µM]	.
O=C(NC(=S)Nc1ccc(Br)cc1)C1CCC1	0%	0%[46.1 µM]	-22%	47*	-27%[46.1 µM]	102*
Cc1nnc(SCC(=O)N2CCCc3ccccc32)[nH]c1=O	.	-1%	.	23*	-13%	14
Cc1ccc(OCC(=O)N2CCOCC2)cc1C	-4%	?	-10%	31*	?	44*
COc1ccc(Cl)cc1NC(=O)CN1c2ccccc2S(=O)(=O)c2ccccc21	-3%	.	-2%	.	-14%[46.1 µM]	.
COc1ccc(-c2cc(-c3ccccc3)no2)cc1	-19%	.	-9%	.	.	.
COCCn1c(C)cc(C(=O)CSc2nc3nc(C)cc(C)n3n2)c1C	i	7%	-13%	-3	?	8
O=C(NC(=S)Nc1ccc(Br)cc1)C1CCCCC1	.	.	.	9	.	-10
CC(/C=N/NC(=O)c1cnccn1)=C\c1ccco1	-10%	21%[46.1 µM]	-11%	32*	1%	39
O=S1(=O)c2ccc(Br)cc2-n2nncc2CN1Cc1ccc(C(F)(F)F)cc1	.	.	.	.	8%[46.1 µM]	.
Cc1ccn2cc(CCNS(=O)(=O)c3ccc4ccccc4c3)nc2c1	-22%	22%	-16%	.	0%	.
SMILES	VACV mCherry inh	MARV entry inh	Vaccinia Venus	Cycloheximide cs	LASV entry inh	Shiga toxin inh
O=C(CSc1ccc(Br)cc1)N1CCOCC1	i	?	-11%	27*	24%[46.1 µM]	46*
CNc1nc(SCc2ccc(C)cc2)nc2c1CCCC2	.	?	-23%	37*	-30%	55*
Cc1ccc(NC(=O)C2CCCN(S(=O)(=O)c3ccc(F)cc3)C2)cc1 (stereo unspecified)	-13%	-13%[46.1 µM]	-15%	.	?	.
Cc1ccc(C(=O)CCNc2ccc(Cl)cc2)o1	.	?	-27%	17*	0%	31
O=C(Nc1ccc(Br)cn1)c1coc(=O)c(Br)c1	-5%[7.34 µM]	16%[46.1 µM]	-5%[7.34 µM]	45*	4%	49*
S=C(c1ccc(-c2ccc(Cl)cc2Cl)o1)N1CCCC1	.	.	.	18*	.	22
COCCn1c(C)cc(C(=O)CSc2nnnn2C2CCCC2)c1C	i	?	-7%	.	1.3µM*	.
COC(=O)c1sccc1S(=O)(=O)Nc1ccc(C)cc1	.	.	.	16*	.	2
CC(=O)c1ccc(NC(=S)N2CCCC2)cc1	-16%	23%[46.1 µM]	-4%	18*	11%[46.1 µM]	30
Cc1ccc2nc(-c3ccc(NS(=O)(=O)c4c(C)n(C)c(=O)n(C)c4=O)cc3)sc2c1	.	.	.	67*	.	121*
COCc1nn2cc(-c3ccc(C)cc3)nc2s1	-12%	?	-5%	.	-1%[46.1 µM]	.
Cc1cc(SCc2ccc(Br)cc2)nc(=O)[nH]1	.	.	.	40*	.	19
CN(C)CC(=O)c1ccc(-c2ccccc2)cc1	.	6%	.	24*	-2%	99
O=C(c1cc(-c2ccc(F)cc2)nc2ccccc12)N1CCC1	-1%	?	-4%	.	-8%[46.1 µM]	.
O=C(CSc1nc(-c2ccccc2)nc2c1CCCC2)c1ccc(Cl)cc1	-6%	-2%[46.1 µM]	-1%	.	2%[46.1 µM]	.
COc1ccc(-c2cc(C(=O)N3CCN(c4ccccc4)CC3)c3ccccc3n2)cc1	?	?	-25%	27*	?	63*
CC(C)(C)c1ccc(C(=O)C[n+]2cc(Br)cc(Br)c2)cc1	-11%	.	-10%	.	.	.
COC(=O)c1sc(N2C(=O)C(O)=C(C(=O)c3ccc(C)o3)C2c2cccs2)nc1C (stereo unspecified)	.	.	.	-1	.	13
COc1ccccc1C(=O)Nc1nnc(-c2ccc(F)cc2)s1	6%	1%[46.1 µM]	-3%	1	16%[46.1 µM]	5
CCCNc1nc(Nc2ccc([N+](=O)[O-])cc2)nc(N2CCOCC2)n1	?	.	-27%	.	.	.
COc1ccccc1-n1cnc2cc(C(=O)NC3CCCC3)ccc21	.	16%	.	2	6%	19*
Cc1ccc2oc(C(=O)N(C)Cc3ccc(C)o3)c(C)c2c1	-16%[7.34 µM]	.	-8%[7.34 µM]	27*	.	52*
Cn1c(=O)oc2cc(S(=O)(=O)NCCC(=O)Nc3ccc(F)c(Cl)c3)ccc21	-4%	0%[46.1 µM]	1%	.	12%[46.1 µM]	.
COCCCNC(=O)c1ccc(Cn2c(=O)c3ccccc3n(CC(=O)Nc3c(C)cccc3C)c2=O)cc1	3%	-7%[46.1 µM]	3%	.	-1%[46.1 µM]	.
CCC1Oc2ccccc2N(CC(=O)NCCC2=CCCCC2)C1=O (stereo unspecified)	-29%	?	-9%	22	0%	34
O=C(CCCN1C(=O)S/C(=C\C=C\c2ccccc2)C1=O)Nc1ccc(O)cc1	?	?	-17%	44*	?	148*
